Measurements taken from PubChem BioAssay (NCATS).
Several values for one entry are separate records, joined by “and”; a condition that tells them apart may be missing. Equal entries are not always repeated. Records with an inconclusive call do not appear. Where a call stands in place of a potency, no number is given. Activity calls are given as the source filed them. Unless noted, calls follow the shape of the full dose curve.

Columns and labels:
[1] = target: Estrogen receptor (Homo sapiens) (UniProt P03372); assay: qHTS assay for small molecule antagonists of estrogen receptor alpha signaling (AID 588513; active = well fitted curve in the direction sought with a large enough effect in the signal ratio, with a control signal flat, not every such curve was filed as active; the % refers to the signal ratio)
Sequence of Estrogen receptor (Homo sapiens) (P03372 whole entry, looked up): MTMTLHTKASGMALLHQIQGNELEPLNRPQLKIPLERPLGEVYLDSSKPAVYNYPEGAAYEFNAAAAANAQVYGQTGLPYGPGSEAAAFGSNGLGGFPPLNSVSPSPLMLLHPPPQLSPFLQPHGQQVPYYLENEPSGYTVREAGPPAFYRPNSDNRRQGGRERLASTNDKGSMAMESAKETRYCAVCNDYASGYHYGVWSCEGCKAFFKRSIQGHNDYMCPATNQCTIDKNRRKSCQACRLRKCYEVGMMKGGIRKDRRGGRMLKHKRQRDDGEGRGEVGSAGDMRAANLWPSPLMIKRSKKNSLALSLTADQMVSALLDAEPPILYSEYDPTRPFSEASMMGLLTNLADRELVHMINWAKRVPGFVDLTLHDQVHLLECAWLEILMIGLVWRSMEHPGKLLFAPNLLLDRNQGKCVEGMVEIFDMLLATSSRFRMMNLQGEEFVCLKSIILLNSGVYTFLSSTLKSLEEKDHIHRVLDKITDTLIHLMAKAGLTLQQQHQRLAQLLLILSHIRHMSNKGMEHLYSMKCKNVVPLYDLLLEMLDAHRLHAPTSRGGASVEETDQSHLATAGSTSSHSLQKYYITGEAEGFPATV
How it was run: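 Fluorescence from CCF4 substrate after 2 h at room temperature gave reporter activity; cells had been exposed to compound and 0.5nM 17-beta-estradiol for 18 h at 37 C. Hill-equation fitting yielded IC50 and maximal response.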

[2] = target: Estrogen receptor (Homo sapiens) (UniProt P03372); assay: qHTS assay for small molecule agonists of estrogen receptor alpha signaling (AID 588514); also: nearly all actives have a fitted effect of over 70% in size
How it was run: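 Cells were plated at 5000/well, incubated 4 hrs at 37 C, dosed with compound titration series, incubated 18 hrs at 37 C, loaded with CCF4 dye for 2 hrs at RT, then fluorescence was read.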

[3] = qHTS assay for small molecule antagonists of peroxisome proliferator-activated receptor delta signaling (AID 588535); settings: HEK293T PPARd-UAS-bla, beta-lactamase FRET ratio, 18 h; 460 nm channel;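 also: cells co-treated with a PPAR-delta agonist as stimulator during compound exposure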
How it was run: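 HEK293T PPAR-delta-UAS-bla cells, 4000/well, 2% charcoal/dextran FBS; 5 h 37 C; cpd titration; 18 h 37 C; CCF4 2 h RT; FI 460/530 nm; Hill fit → IC50, efficacy.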

[4] = target: Peroxisome proliferator-activated receptor gamma (Homo sapiens) (UniProt P37231); assay: qHTS assay for small molecule agonists of peroxisome proliferator-activated receptor gamma signaling (AID 588536; active = well fitted curve in the direction sought with a large enough effect in the signal ratio, with a control signal flat, not every such curve was filed as active; the % refers to the signal ratio)
Sequence of Peroxisome proliferator-activated receptor gamma (Homo sapiens) (P37231 whole entry, looked up): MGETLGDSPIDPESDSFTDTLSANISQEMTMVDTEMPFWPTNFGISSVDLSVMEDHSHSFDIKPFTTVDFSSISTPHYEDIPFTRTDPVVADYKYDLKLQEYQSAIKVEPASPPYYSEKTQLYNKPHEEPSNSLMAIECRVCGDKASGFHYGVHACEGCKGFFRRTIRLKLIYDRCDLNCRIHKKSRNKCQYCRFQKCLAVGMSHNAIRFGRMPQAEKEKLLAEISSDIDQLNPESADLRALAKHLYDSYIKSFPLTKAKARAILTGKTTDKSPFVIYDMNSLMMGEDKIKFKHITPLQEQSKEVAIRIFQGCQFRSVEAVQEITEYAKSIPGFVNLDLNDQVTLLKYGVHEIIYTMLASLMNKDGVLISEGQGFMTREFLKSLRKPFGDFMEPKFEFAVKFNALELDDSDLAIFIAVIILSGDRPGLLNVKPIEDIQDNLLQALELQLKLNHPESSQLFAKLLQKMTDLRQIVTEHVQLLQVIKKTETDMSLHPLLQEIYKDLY
How it was run: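 GeneBLAzer PPAR-gamma-UAS-bla HEK293 cells in 1% charcoal/dextran-treated FBS medium were treated 16 h at 37 C with compounds. Beta-lactamase activity was read by CCF4 ratio (460/530 nm). Response was normalized to 2 uM rosiglitazone (100%) and DMSO, then Hill-fitted for EC50 and efficacy.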

[5] = qHTS assay for small molecule agonists of retinoid X receptor alpha signaling (AID 588544); settings: HEK293T RXRa-UAS-bla, beta-lactamase reporter, 18 h; 530 nm emission
[6] = target: Retinoic acid receptor RXR-alpha (Homo sapiens) (UniProt P19793); assay: as above
Sequence of Retinoic acid receptor RXR-alpha (Homo sapiens) (P19793 whole entry, looked up): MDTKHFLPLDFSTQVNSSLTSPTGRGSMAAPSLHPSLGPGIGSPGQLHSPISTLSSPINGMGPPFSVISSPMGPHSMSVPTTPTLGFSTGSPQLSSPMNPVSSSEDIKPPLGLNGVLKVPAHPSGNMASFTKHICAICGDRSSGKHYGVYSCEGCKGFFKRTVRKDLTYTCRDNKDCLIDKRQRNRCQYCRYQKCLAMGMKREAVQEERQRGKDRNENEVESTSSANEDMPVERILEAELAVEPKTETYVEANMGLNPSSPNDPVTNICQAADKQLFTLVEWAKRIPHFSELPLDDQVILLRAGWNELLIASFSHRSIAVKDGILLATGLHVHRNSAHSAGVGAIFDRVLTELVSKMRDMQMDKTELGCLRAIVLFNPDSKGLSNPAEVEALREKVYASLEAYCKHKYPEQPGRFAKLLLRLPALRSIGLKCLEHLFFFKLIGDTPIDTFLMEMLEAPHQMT

[7] = target: Thyroid hormone receptor beta (Homo sapiens) (UniProt P10828); assay: qHTS assay for small molecule agonists of thyroid hormone receptor beta signaling (AID 588545)
Sequence of Thyroid hormone receptor beta (Homo sapiens) (P10828 whole entry, looked up): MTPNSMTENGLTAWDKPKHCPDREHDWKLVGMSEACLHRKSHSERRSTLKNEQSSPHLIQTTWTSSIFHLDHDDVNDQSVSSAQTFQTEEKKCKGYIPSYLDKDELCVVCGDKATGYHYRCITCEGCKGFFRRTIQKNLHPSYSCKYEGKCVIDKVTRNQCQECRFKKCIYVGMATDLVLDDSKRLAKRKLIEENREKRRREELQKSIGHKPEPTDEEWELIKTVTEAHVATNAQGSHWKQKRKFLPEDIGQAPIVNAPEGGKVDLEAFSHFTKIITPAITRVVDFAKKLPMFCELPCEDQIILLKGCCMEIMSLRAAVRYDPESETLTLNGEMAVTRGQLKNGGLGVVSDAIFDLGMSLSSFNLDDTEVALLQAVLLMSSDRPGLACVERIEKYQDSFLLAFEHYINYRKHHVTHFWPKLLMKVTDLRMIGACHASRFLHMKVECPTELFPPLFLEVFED
How it was run: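 Efficacy and EC50 values derive from Hill fits of qHTS titration data, normalized to 10 nM T3 and DMSO-only wells. HEK 293 reporter cells were stimulated for 18 hrs at 37 C, with beta-lactamase activity measured by CCF4 fluorescence.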

[8] = qHTS assay for small molecule antagonists of retinoid X receptor alpha signaling (AID 588546; active = well fitted inhibition curve with a large enough effect in the signal ratio, with a control signal flat, not every such curve was filed as active; the % refers to the signal ratio;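 also: cells stimulated with 9-cis-retinoic acid as agonist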); settings: HEK293T RXRa-UAS-bla, beta-lactamase ratio, antagonist mode; measured here: W530 green channel, cytotoxicity proxy
How it was run: (§1)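 Beta-lactamase reporter inhibition, read as CCF4 fluorescence ratio (ex 405, em 460/530 nm) after 2 h at RT. HEK293T UAS-bla cells, 2500/well, were stimulated with 9-cis-RA at 500 or 100 nM final alongside test compound for 18 h at 37 C.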

[9] = target: Retinoic acid receptor RXR-alpha (Homo sapiens) (UniProt P19793); assay: as above; settings: HEK293T RXRa-UAS-bla, beta-lactamase ratio, antagonist mode
How it was run: as §1

[10] = target: Glucocorticoid receptor (Homo sapiens) (UniProt P04150); assay: qHTS assay for small molecule agonists of glucocorticoid receptor signaling (AID 588532; active = well fitted curve in the direction sought with a large enough effect in the signal ratio, with a control signal flat; the % refers to the signal ratio); settings: HeLa MMTV-bla, beta-lactamase ratio, agonist, 18 h; stronger effect = higher value; percent of dexamethasone control, DMSO zero
Sequence of Glucocorticoid receptor (Homo sapiens) (P04150 whole entry, looked up): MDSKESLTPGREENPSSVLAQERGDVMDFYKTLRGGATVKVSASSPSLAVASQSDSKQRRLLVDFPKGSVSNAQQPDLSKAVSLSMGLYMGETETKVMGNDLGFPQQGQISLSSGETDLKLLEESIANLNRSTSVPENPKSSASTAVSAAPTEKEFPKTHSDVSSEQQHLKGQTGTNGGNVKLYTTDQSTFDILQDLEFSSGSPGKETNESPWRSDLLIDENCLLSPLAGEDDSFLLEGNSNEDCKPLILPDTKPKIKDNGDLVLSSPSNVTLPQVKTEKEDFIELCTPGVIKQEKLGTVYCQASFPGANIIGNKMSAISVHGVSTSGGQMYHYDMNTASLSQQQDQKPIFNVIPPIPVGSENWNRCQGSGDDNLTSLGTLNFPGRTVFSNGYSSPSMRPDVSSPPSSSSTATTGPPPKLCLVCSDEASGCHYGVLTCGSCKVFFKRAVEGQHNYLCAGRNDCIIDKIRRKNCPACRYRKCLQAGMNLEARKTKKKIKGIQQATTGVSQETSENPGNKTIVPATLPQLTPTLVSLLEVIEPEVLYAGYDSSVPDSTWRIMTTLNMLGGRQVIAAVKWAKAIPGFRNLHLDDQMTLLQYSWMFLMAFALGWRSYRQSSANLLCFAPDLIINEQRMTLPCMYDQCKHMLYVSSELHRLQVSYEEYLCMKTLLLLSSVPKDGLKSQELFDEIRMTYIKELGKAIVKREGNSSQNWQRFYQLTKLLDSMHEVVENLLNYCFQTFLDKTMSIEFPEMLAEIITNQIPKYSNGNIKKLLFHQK
How it was run: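 Using MMTV-bla HeLa cells in medium with 1% stripped FBS and 25 mM HEPES, compounds were titrated and incubated overnight-length (18 h). Beta-lactamase cleavage of CCF4 was quantified by dual-emission fluorescence.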

[11] = target: Vitamin D3 receptor (Homo sapiens) (UniProt P11473); assay: qHTS assay for small molecule antagonists of vitamin D receptor signaling (AID 588541);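 also: receptor activated by calcitriol during compound treatment; series mostly up to about 77 µM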
Sequence of Vitamin D3 receptor (Homo sapiens) (P11473 whole entry, looked up): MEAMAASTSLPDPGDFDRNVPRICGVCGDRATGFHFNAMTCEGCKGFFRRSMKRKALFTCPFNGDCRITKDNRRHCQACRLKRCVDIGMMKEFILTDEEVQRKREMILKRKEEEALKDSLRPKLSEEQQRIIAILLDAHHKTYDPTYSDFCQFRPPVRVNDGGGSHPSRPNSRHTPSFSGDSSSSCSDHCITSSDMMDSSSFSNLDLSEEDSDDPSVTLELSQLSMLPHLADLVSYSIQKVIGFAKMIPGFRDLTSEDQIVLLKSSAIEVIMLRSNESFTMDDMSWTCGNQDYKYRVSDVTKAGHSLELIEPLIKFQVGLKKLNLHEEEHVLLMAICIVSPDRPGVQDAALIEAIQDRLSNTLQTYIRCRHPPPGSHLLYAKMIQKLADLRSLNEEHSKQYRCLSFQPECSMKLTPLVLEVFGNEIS
How it was run: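 Antagonist-mode beta-lactamase reporter assay: HEK293T VDR-UAS-bla cells were exposed to titrated compound alongside 1-alpha,25-dihydroxyvitamin D3 at 3 nM final for 16 h. Values were normalized to the 50 nM agonist control and DMSO basal, with IC50 and efficacy from Hill equation fits.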

[12] = target: Vitamin D3 receptor (Homo sapiens) (UniProt P11473); assay: qHTS assay for small molecule agonists of vitamin D receptor signaling (AID 588543)
How it was run: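 Reporter cells (HEK293T, VDR-UAS-bla) were seeded in medium with 2% charcoal-stripped serum and incubated 5 h, then compounds in concentration series were added for 16 h at 37 °C. Stimulation was scaled between DMSO basal and 50 nM 1α,25-dihydroxyvitamin D3.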

[13] = target: DNA dC->dU-editing enzyme APOBEC-3G (Homo sapiens) (UniProt Q9HC16); assay: qHTS for inhibitors of Vif-A3G interactions: Validation (AID 588379; active = well fitted inhibition curve with a large enough effect)
Sequence of DNA dC->dU-editing enzyme APOBEC-3G (Homo sapiens) (Q9HC16 whole entry, looked up): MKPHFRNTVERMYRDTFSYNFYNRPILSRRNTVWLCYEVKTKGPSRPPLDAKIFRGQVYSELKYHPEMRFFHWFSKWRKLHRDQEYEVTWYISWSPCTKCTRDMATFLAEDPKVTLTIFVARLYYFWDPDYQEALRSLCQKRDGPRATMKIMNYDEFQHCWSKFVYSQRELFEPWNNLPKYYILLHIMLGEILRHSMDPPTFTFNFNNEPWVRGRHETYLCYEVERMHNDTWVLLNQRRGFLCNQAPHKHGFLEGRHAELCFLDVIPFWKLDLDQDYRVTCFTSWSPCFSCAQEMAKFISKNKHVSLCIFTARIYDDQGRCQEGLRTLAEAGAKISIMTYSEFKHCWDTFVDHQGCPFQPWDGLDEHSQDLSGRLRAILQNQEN
How it was run: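 HeLa cells stably expressing Vif and A3G-eYFP, 700 cells/well, incubated overnight at 37 deg C, then exposed to compound overnight at 37 deg C. Inhibition of Vif-mediated degradation read as increased yellow fluorescence (Ex 488/Em 500-530) by laser-scanning cytometry.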

[14] = target: Peroxisome proliferator-activated receptor gamma (Homo sapiens) (UniProt P37231); assay: qHTS assay for small molecule antagonists of peroxisome proliferator-activated receptor gamma signaling (AID 588537; active = well fitted inhibition curve with a large enough effect in the signal ratio, with a control signal flat, not every such curve was filed as active; the % refers to the signal ratio;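 also: reporter cells co-stimulated with 50 nM rosiglitazone agonist during compound treatment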)
How it was run: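 Antagonist mode, beta-lactamase reporter in HEK293; charcoal/dextran FBS 1%; 3000 cells/well, 37 C 6-6.5 h; cpd titration + rosiglitazone 50 nM final, 16 h 37 C; CCF4, 2 h RT; 460/530 nm; Hill fit → IC50, efficacy.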

[15] = target: Glucocorticoid receptor (Homo sapiens) (UniProt P04150); assay: qHTS assay for small molecule antagonists of glucocorticoid receptor signaling (AID 588533; active = well fitted inhibition curve with a large enough effect in the signal ratio, with a control signal flat, not every such curve was filed as active; the % refers to the signal ratio;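 also: cells stimulated with 2 nM dexamethasone as agonist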)
How it was run: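 Antagonist-mode qHTS: compound titrations added to GRE-bla HeLa cells, then dexamethasone 2 nM final; 18 h, 37 C. CCF4 FRET fluorescence normalized to dexamethasone and DMSO; IC50 from Hill fit.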

[16] = target: Bile acid receptor (Homo sapiens) (UniProt Q96RI1); assay: qHTS assay for small molecule antagonists of farnesoid X receptor signaling (AID 588526)
Sequence of Bile acid receptor (Homo sapiens) (Q96RI1 whole entry, looked up): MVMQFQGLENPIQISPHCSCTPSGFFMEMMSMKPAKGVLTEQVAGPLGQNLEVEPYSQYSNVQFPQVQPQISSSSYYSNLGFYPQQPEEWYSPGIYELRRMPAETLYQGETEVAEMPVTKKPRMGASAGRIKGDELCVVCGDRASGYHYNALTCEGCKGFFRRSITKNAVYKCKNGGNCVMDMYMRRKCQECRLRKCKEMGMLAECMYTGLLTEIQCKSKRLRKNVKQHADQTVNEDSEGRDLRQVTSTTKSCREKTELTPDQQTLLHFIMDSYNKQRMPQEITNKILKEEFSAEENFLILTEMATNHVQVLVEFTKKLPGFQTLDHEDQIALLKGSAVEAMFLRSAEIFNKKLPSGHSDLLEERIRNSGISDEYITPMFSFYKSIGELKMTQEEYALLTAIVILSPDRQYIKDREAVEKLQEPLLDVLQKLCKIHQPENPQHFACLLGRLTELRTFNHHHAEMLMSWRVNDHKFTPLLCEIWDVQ
How it was run: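 Beta-lactamase reporter antagonist mode: HEK293T FXR-UAS-bla cells, titrated compound, CDCA stimulation, 16 h 37 C, CCF4 dye 2 h RT. Data normalized to CDCA 50 uM and DMSO; Hill-fit IC50.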

[17] = target: Androgen receptor (Homo sapiens) (UniProt P10275); assay: qHTS assay for small molecule agonists of androgen receptor signaling (AID 588515; active = well fitted curve in the direction sought with a large enough effect in the signal ratio, with a control signal flat; the % refers to the signal ratio); settings: AR-UAS-bla HEK293, beta-lactamase ratio, agonist 16 h; stronger effect = higher value
Sequence of Androgen receptor (Homo sapiens) (P10275 whole entry, looked up): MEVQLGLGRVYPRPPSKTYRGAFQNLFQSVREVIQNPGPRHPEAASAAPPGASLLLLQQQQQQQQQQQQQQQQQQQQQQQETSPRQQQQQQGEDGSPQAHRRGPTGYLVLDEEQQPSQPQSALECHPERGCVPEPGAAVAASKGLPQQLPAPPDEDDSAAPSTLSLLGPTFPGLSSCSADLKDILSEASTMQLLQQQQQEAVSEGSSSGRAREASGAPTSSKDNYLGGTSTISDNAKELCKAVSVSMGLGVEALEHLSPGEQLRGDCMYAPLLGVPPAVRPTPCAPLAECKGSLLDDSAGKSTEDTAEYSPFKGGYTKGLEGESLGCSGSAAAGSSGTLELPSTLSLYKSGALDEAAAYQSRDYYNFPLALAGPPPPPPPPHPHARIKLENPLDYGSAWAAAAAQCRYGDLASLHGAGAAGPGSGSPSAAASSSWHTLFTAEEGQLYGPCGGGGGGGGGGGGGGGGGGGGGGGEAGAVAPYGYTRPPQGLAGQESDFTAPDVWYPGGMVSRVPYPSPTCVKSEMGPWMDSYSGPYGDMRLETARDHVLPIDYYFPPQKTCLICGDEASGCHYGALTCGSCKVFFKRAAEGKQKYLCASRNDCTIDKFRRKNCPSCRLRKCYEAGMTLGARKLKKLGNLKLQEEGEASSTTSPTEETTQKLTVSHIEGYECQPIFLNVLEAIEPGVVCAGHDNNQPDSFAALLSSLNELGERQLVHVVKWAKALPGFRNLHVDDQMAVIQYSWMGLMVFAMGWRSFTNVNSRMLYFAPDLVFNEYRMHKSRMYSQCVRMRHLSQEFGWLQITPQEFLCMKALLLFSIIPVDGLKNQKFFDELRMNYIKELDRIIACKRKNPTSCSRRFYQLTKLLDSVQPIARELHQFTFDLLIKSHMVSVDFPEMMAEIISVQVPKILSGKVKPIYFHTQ
How it was run: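 EC50 and efficacy came from Hill fits of titrations (up to 92 uM) normalized to 30 nM R1881 as 100% and DMSO as 0%. Compound exposure was 16 h at 37 C on AR-UAS-bla HEK293 cells, with a 405/460/530 nm CCF4 fluorescence read.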

[18] = target: Androgen receptor (Homo sapiens) (UniProt P10275); assay: qHTS assay for small molecule antagonists of androgen receptor signaling (AID 588516; active = well fitted curve in the direction sought with a large enough effect in the signal ratio, with a control signal flat, not every such curve was filed as active; the % refers to the signal ratio)
How it was run: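 Cells were plated and incubated 5 h, compounds added in titration, then R1881 (10 nM final) as agonist. After 16 h at 37 C, CCF4 substrate was loaded for 2 h at room temperature and fluorescence measured.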

Cc1ncc([N+](=O)[O-])n1CCO
Potency [1]: inactive | outcome [2]: inactive | max response [3]: -0.982% | outcome [4]: inactive | max response [5]: 1.6% | outcome [6]: inactive | outcome [7]: inactive | max response [8]: -7.09% | max response [9]: 26.4% (inactive)

CC[C@H](C)C(=O)O[C@H]1C[C@@H](C)C=C2C=C[C@H](C)[C@H](CC[C@@H]3C[C@@H](O)CC(=O)O3)[C@H]21
Potency [1]: inactive | outcome [2]: inactive | activation [10]: -4.54% (inactive) | outcome [4]: inactive | outcome [11]: inactive | outcome [12]: inactive

CC(=O)Oc1ccccc1C(=O)Nc1ncc([N+](=O)[O-])s1
Potency [1]: inactive | activation [10]: -4.89% (inactive) | max response [3]: -31.7% | outcome [7]: inactive

C[C@]12C=CC(=O)C=C1CC[C@@H]1[C@@H]2C(=O)C[C@@]2(C)[C@H]1CC[C@]2(O)C(=O)CO
Potency [1]: inactive | outcome [2]: inactive | outcome [4]: inactive | outcome [11]: inactive | outcome [12]: inactive | max response [5]: 13.7% | outcome [6]: inactive | outcome [7]: inactive | max response [8]: 4.53% | max response [9]: -10.9% (inactive)

O=C(N[C@H](CO)[C@H](O)c1ccc([N+](=O)[O-])cc1)C(Cl)Cl
outcome [13]: inactive | Potency [1]: inactive | max response [3]: -4.34% and 5.8% | outcome [4]: inactive | Potency [14]: inactive | max response [5]: -13.6% | outcome [6]: inactive | outcome [7]: inactive | max response [8]: -5.3% and -7.21% | max response [9]: 39.9% (inactive) and -11.1% (inactive)

NC(N)=NC(N)=NCCc1ccccc1
Potency [1]: inactive | outcome [2]: inactive | activation [10]: 10% (inactive) and -5.38% (inactive) | max response [3]: -11.9% and 9.95% | outcome [4]: inactive | Potency [14]: inactive | max response [5]: 8.58% and 2.73% | outcome [6]: inactive | outcome [7]: inactive | max response [8]: 0.584% and 0.821% | max response [9]: 19.7% (inactive) and -15.5% (inactive)

N=C(N)c1ccc(OCCCCCOc2ccc(C(=N)N)cc2)cc1
Potency [1]: inactive | outcome [2]: inactive | activation [10]: -5.79% (inactive) and -1.59% (inactive) | outcome [15]: inactive | max response [3]: -25.7% | outcome [11]: inactive | outcome [12]: inactive | max response [5]: 18.8% | outcome [6]: inactive | outcome [7]: inactive

Cc1cc(NS(=O)(=O)c2ccc(N)cc2)no1
outcome [16]: inactive | activation [10]: 9.43% (inactive) | outcome [15]: inactive | outcome [4]: inactive | outcome [11]: inactive | outcome [12]: inactive | max response [5]: 12.4% | outcome [6]: inactive | outcome [7]: inactive | max response [8]: -9.35% | max response [9]: 6.61% (inactive)

Cc1ccnc2c1NC(=O)c1cccnc1N2C1CC1
outcome [16]: inactive | activation [10]: -5.33% (inactive) | outcome [15]: inactive | max response [3]: 14.9% | outcome [4]: inactive | outcome [11]: inactive | outcome [12]: inactive | max response [5]: 12% | outcome [6]: inactive | outcome [7]: inactive | max response [8]: -4.35% | max response [9]: 11.4% (inactive)

Cc1nnc(NS(=O)(=O)c2ccc(N)cc2)s1
Potency [1]: inactive | outcome [2]: inactive | activation [17]: -1.65% (inactive) | outcome [18]: inactive | outcome [4]: inactive | outcome [11]: inactive | outcome [12]: inactive | max response [5]: -10.5% | outcome [6]: inactive | outcome [7]: inactive | max response [8]: -2.81% | max response [9]: -2.27% (inactive)

CC[C@H](NC(C)C)[C@H](O)c1ccc(O)c2[nH]c(=O)ccc12
outcome [13]: inactive

OC(Cn1cncn1)(Cn1cncn1)c1ccc(F)cc1F
Potency [1]: inactive | outcome [2]: inactive | activation [10]: 0.0878% (inactive) | outcome [15]: inactive | outcome [4]: inactive | Potency [14]: inactive | outcome [11]: inactive | outcome [12]: inactive | max response [5]: -28.2% | outcome [6]: inactive | outcome [7]: inactive | max response [8]: -2.01% | max response [9]: 6.23% (inactive)

CCc1cc(C(N)=S)ccn1
activation [10]: 1.04% (inactive) | outcome [15]: inactive | max response [3]: -62.7% and 18.6% | outcome [11]: inactive | outcome [12]: inactive | max response [5]: -5.67% | outcome [6]: inactive | outcome [7]: inactive | max response [8]: -0.783% | max response [9]: 10.8% (inactive)

CC(=O)CC(c1ccccc1)c1c(O)c2ccccc2oc1=O (centres undefined)
outcome [12]: inactive | max response [5]: 2.14% | outcome [6]: inactive | max response [8]: -2.55% | max response [9]: 8.9% (inactive)
